Laboratory results: PubChem BioAssay AID492952 (Southern Research Specialized Biocontainment Screening …, 2010)
Among all 2,300 compounds or so, about 1,500 (65%) were called active. No rule for the calls is given here. The set was probably picked from earlier hits. The list shows a part of the results. Results with a measured potency or affinity are listed apart.

Assay: replicating M. tuberculosis growth inhibition, dose response, non-replicating M. tuberculosis project, H37Rv (AID 492952);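 also: Mycobacterium tuberculosis grown in culture; growth inhibition read after a week of incubation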
Conditions: series mostly up to 50 µM

Row | SMILES | outcome
1 | CC(=O)CCC1CC(c2ccc(Cl)cc2)=NO1 (stereo not drawn) | inactive
2 | COC(=O)c1ccccc1NC(=O)C1CC(c2ccc(F)cc2)=NO1 (stereo not drawn) | inactive
3 | COc1ccc(OCCC(=O)OCC(=O)Nc2ccc(Br)cc2)cc1 | inactive
4 | CC(C)(C)c1ccc(OCCC(=O)OCC(=O)NC2CCCCC2)cc1 | inactive
5 | O=C(COc1ccc([N+](=O)[O-])cc1)NNC(=O)c1cccs1 | inactive
6 | CC/C(=C\c1oc2cc3ccccc3cc2[n+]1CC)Nc1ccccc1 | inactive
7 | CCOC(=O)c1c(-c2ccc(C)o2)csc1NC(=O)CN1CCCCC1 | inactive
8 | CCc1nnc(NC(=O)CN2CCN(c3ccccc3F)CC2)s1 | inactive
9 | Brc1ccc(OCCCCN2CCCCC2)cc1 | inactive
10 | COc1ccc2cc(C(=O)NCc3ccccc3)c(=O)oc2c1 | inactive
11 | COCCNC(=O)c1cc2cc(Cl)cc(Cl)c2oc1=O | inactive
12 | NC(=O)N/N=C/c1ccccc1OC(=O)c1cc2ccccc2oc1=O | inactive
13 | COc1cccc2cc(C(=O)c3ccc([N+](=O)[O-])cc3)oc12 | inactive
14 | CC(C)[C@H](NC(=O)c1ccc(Br)cc1)C(=O)NC1CCCCC1 | inactive
15 | Oc1ccc(Cl)cc1CNCc1ccc(F)cc1 | inactive
16 | C=CCn1c(=O)c(C(=O)Nc2cccnc2)c(O)c2ccccc21 | inactive
17 | O=C(N/N=C/c1cccc(F)c1)c1c(O)c2ccccc2[nH]c1=O | inactive
18 | O=C(N/N=C/c1coc2ccccc2c1=O)c1ccc(Cl)cc1 | inactive
19 | O=C1CC(N2CCSCC2)C(=O)N1CCc1ccccc1 (stereo not drawn) | inactive
20 | Cc1cc2ccccc2n1CCNC(=O)C(C)(C)C | inactive
21 | O=C(COc1ccc(Cl)cc1)Nc1ccc2[nH]ncc2c1 | inactive
22 | CC1CCN(CCOCCSc2ccc(Cl)cc2)CC1 | inactive
23 | CCCCCCNC(=O)c1ccc(Br)o1 | inactive
24 | CCOc1ccc(OCc2ccc(C(=O)N/N=C(\C)c3ccccn3)cc2)cc1 | inactive
25 | COc1ccc(C(=O)Nc2ccccc2C(=O)N/N=C/c2ccco2)cc1 | inactive
26 | C=CCNc1nc(C(=O)OCC(=O)c2cccc(Br)c2)cs1 | inactive

Row | SMILES | outcome
27 | CC(=O)NCCOC(=O)Nc1sc(=S)n(C)c1C | inactive
28 | C/C(=N\Nc1ccc(Cl)cc1)c1ccccn1 | inactive
29 | Cc1cc(O)c(-c2cc(O)c(C)cc2O)cc1O | inactive
30 | COC(=O)c1ccc(COC(=O)CCS(=O)(=O)c2ccc(C)cc2)cc1 | inactive
31 | O=C(COC(=O)c1ccccn1)Nc1cccc(Cl)c1Cl | inactive
32 | CC(C)(C)C(=O)COc1ccccc1[N+](=O)[O-] | inactive
33 | COCCn1c(C)cc(C(=O)COC(=O)c2ccc(Br)o2)c1C | inactive
34 | C=CC[n+]1ccn(-c2nc3ccccc3nc2[N-]S(=O)(=O)c2cccs2)c1 | inactive
35 | CCCCSc1nnc(-c2cc(Br)ccc2N)c(=O)[nH]1 | inactive
36 | Cc1ccc(C(=O)CCNc2ccc(Br)cc2)o1 | inactive
37 | C/C(=N\NC(=O)c1cccs1)c1ccc2c(c1)OCO2 | inactive
38 | CC(Cc1cccs1)NC(=O)c1cccc(Cl)c1 (stereo not drawn) | inactive
39 | Cc1ccc(NC(CC(=O)c2ccccc2)C(=O)O)cc1Cl (stereo not drawn) | inactive
40 | Cc1ccc(C(=O)CCNc2ccc(F)c(Cl)c2)o1 | inactive
41 | CC(C)COc1ccc(C(=O)CCN2CCCCC2)cc1 | inactive
42 | COc1cc(C(=O)CCN2CCC(c3ccccc3)C2)cc(OC)c1OC (stereo not drawn) | inactive
43 | CC(C)Oc1ccc(C(=O)CCN2CCCCC2)cc1 | inactive
44 | CCCCc1ccc(NS(=O)(=O)c2c(C)n(C)c(=O)n(C)c2=O)cc1 | inactive
45 | C=C(C)C1CC=C(C)/C(=N/NC(=O)CNc2ccc(OCC)cc2)C1 (stereo not drawn) | inactive
46 | CC1N(C)c2cccc3cccc(c23)N1C | inactive
47 | CCCCCCCCCCn1ccc(=N)cc1 | inactive
48 | CCc1ccc(OCCCC(=O)NCc2ccco2)cc1 | inactive
49 | Nc1ccc2c(c1)oc1ccccc12 | inactive
50 | CCOC(=O)c1cn(Cc2cccc(Cl)c2)nn1 | inactive
51 | COc1cc(/C=C2\C(=O)N(c3ccc(S(N)(=O)=O)cc3)N=C2C)ccc1OC(=O)c1ccco1 | inactive
52 | COc1cc(/C=N/Nc2ccc(Cl)c(C(=O)O)c2)ccc1OC(=O)c1ccco1 | inactive

Row | SMILES | outcome
53 | O=C(COc1ccccc1)NNc1nc2ccccc2s1 | inactive
54 | CC/C(=C\C=C\[C@@H]1C=C[C@@H]2CCC[C@H]2[C@@H]1C(=O)c1ccc[nH]1)[C@@H]1O[C@@H]([C@@H](C)C(=O)O)CC[C@@H]1C | inactive
55 | Cc1cccc(NCc2ccc([N+](=O)[O-])s2)c1 | inactive
56 | CCCc1nnc(-c2ccc(OC)cc2)o1 | inactive
57 | CCc1ccc(C(=O)NC2CCCCC2)s1 | inactive
58 | CCc1cc(C=NC2CCCCC2)c(O)s1 | inactive
59 | CC(=O)c1c(O)cc(=O)n(-c2ccccc2)c1-c1ccc(C)cc1 | inactive
60 | CCOC(=O)c1c(NC(=O)COC(=O)c2ccccn2)sc2c1CCC2 | inactive
61 | O=C(Oc1cccc([N+](=O)[O-])c1)c1ccc2c(=O)n3c(nc2c1)CCC3 | inactive
62 | Cc1ccc2c(CC(=O)OCC(=O)Nc3ccc(Cl)cn3)coc2c1 | inactive
63 | O=C(Nc1ccccc1N1CCCC1)c1cccc(F)c1 | inactive
64 | Cc1ccc(NC(=O)CN(C)C2CCCCC2)cc1Br | inactive
65 | O=C(Nc1ncccc1O)c1ccc(Oc2ccccc2)cc1 | inactive
66 | O=C(Nc1ncccn1)c1ccc([N+](=O)[O-])o1 | inactive
67 | Cc1noc(C)c1COc1ccc(C(=O)Nc2ccccn2)cc1 | inactive
68 | O=C(Nc1cccnc1)c1ccc(-c2ccc(Cl)cc2)o1 | inactive
69 | CCOC(=O)c1ccc(N=C2SC(C(=O)Nc3ccc(C(=O)O)cc3)CC(=O)N2Cc2cccs2)cc1 (stereo not drawn) | inactive
70 | COC(=O)C1=C(C(=O)OC)C(c2cc(Cl)ccc2O)c2sc(=O)[nH]c2S1 (stereo not drawn) | inactive
71 | Cc1ccc(SCCC(=O)OCC(=O)NCC2CCCCC2)cc1 | inactive
72 | COc1ccccc1NC(=O)CCN1CCN(c2ccc(Cl)cc2)CC1 | inactive
73 | CC(/C=C/c1ccco1)=N/NC(=O)c1ccc(C)nc1 | inactive
74 | CC(/C=C/c1ccc2c(c1)OCO2)=N/NC(=O)C1COc2ccccc2O1 (stereo not drawn) | inactive
75 | O=C(N/N=C/c1ccc[nH]1)c1ccc(Cl)cc1 | inactive
76 | O=C(N/N=C/c1ccc(Br)s1)c1cccnc1 | inactive
77 | Cn1cccc1/C=N/NC(=O)c1ccco1 | inactive
78 | O=C(N/N=C/c1ccc[nH]1)c1cccnc1 | inactive
